High-throughput results as filed in PubChem.
SMN2 splice enh = increases expression of the SMN2 splice variant; Potency, µM (top dose mostly 46.1 µM), for inactives: at the top dose activity change, positive = activation, usual class: activators; HEK293 SMN2-luciferase splicing reporter, luminescence, 30-36 h; 2.8% of 210,000 active; note: % of control where 0% means no effect; nearly all actives have a fitted effect of over 55% in size
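HEK293 cells carry an SMN2 minigene-luciferase reporter in which exon 7 inclusion puts luciferase in frame. Cells were seeded at 2000 cells/well, attached for 10-12 hours, then exposed to compounds for 30-36 hours at 37C before ONE-Glo luminescence.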
Rab9 prom act = activators of Rab9 promoter. Huh7 Rab9 promoter-luciferase reporter, luminescence, 24 h. 2.8% of 320,000 active. Potency, µM (doses to about 9.22 µM), for the others: at the top dose activation, negative = inhibition, usual class: activators; note: % of control where 0% means no effect; nearly all actives have a fitted effect of over 60% in size
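Cell-based reporter: Huh7 stable for Rab9 promoter-driven luciferase, plated in reduced-serum medium with 10% FBS at 1500 cells/well, compound-treated 24 h at 37 °C, luminescence read after 10 min reagent.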
KinaseGlo FLuc = Kinase-Glo luciferase inhibition (counter-screen). Q27757. AID 1379. Kinase-Glo luciferase, ATP luminescence, 8 min. 0.28% of 200,000 active. Potency, µM (highest dose often 38.3 µM), without a hit: top-dose activity change, negative = inhibition, usual class: inhibitors; note: % is set by controls: 0 for no effect and ±100 for the full control effect; nearly all actives have a fitted effect of over 60% in size
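Kinase-Glo luciferase light output from ATP and luciferin was measured with 10 uM ATP, within the enzyme's linear range. Buffer: 50 mM imidazole pH 7.2, 50 mM KCl, 7 mM MgCl2, 0.01% Tween 20, 0.05% BSA; luminescence read after 8 min at ambient temperature.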
FLuc modulator = counter-screen for miR-21 project: firefly luciferase inhibitors or activators | purified FLuc, Km substrates, luminescence inhibition | Potency, µM (series often up to 57.5 µM), for inactives: top-dose activity change, negative = inhibition, usual class: inhibitors | 6.9% of 360,000 active | AID 588342;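 note: plate controls were vehicle for no effect and reference inhibitor for full effect; nearly all actives have a fitted effect of over 55% in size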
Target sequence (P08659 whole entry, looked up): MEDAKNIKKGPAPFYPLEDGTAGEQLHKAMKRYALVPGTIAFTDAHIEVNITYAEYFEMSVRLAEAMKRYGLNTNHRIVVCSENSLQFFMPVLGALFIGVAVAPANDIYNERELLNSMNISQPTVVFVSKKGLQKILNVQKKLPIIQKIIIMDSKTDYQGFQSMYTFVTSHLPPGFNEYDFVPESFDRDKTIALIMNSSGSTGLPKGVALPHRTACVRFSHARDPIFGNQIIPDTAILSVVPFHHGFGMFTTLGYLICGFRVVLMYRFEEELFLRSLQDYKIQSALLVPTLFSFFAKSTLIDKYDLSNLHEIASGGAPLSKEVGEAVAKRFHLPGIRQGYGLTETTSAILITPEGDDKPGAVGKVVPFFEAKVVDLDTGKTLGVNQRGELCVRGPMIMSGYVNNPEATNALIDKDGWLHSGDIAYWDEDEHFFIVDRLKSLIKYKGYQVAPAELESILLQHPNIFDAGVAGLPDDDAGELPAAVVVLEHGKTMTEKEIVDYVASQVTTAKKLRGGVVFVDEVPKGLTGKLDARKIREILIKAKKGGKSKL
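Biochemical qHTS of compounds, final roughly 60 µM downward over six points, against 10 nM purified firefly luciferase using Km concentrations of substrates (10 uM D-luciferin, 10 uM ATP) in Tris acetate pH 7.5 buffer; luminescence output.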
NPC1 promoter act = activators of NPC1 promoter | Potency, µM (titrated, usually from 9.22 µM), for the others: at the top dose activation, usual class: activators | 2.4% of 320,000 active | Huh7 NPC1 promoter luciferase reporter, 24 h; note: % of control where 0% means no effect; nearly all actives have a fitted effect of over 60% in size
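Readout is luciferase luminescence, reflecting NPC1 promoter activation in stably transfected Huh7 cells after 24 h compound exposure at 37 °C in reduced-serum medium with 10% FBS.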
ELG1 genotoxic = inducers of genotoxicity in HEK293T ELG1-luciferase cells | HEK293T ELG1-luciferase reporter, luminescence, 16 h | Potency, µM (series often up to 46 µM), without a hit: at the highest dose activity change, positive = activation, hits mostly activators | 1.3% of 330,000 active | AID 504466; note: % of control where 0% means no effect; nearly all actives have a fitted effect of over 60% in size
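Luminescence read-out: rising ELG1-luciferase signal, reflecting elevated ELG1 protein under genetic stress, flags genotoxic compounds. Cells were treated for 16 hr at 37 °C before ONE-Glo detection.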
An asterisk follows results filed as active; ? = inconclusive; . = no result shown; [ ] = another dose, or the depositor's remark. Rows were chosen to be rich in hits. Some 7.4% of all compounds tested hit in one or more screens of this group. Calls come from the whole dose curve; as a rule, active = well fitted curve in the direction sought with a large enough effect; inconclusive = small, poorly fitted or top-dose-only effect, or another doubt; inactive = no such curve, though single readings can be large; an effect the other way counts as inactive or inconclusive. Potency is the fitted concentration of half-maximal effect.

SMILES	SMN2 splice enh	Rab9 prom act	KinaseGlo FLuc	FLuc modulator	NPC1 promoter act	ELG1 genotoxic
COc1ccc(-c2nc(S(=O)(=O)c3ccc(C)cc3)c(NCc3ccccc3)o2)cc1	1%	.	.	2%	.	.
O=C(CCCC(=O)c1ccc(O)cc1)c1ccc(O)cc1	.	?	.	2.4µM*	3.5µM*	4.6µM*
O=C(CNC(=O)C1CCCCC1)Nc1ccc(F)c(Cl)c1	18µM*	-1%	0%	2%	-8%	0%
COc1cccc(N2CC(NC(=O)COc3ccccc3F)CC2=O)c1 (stereo not given)	.	.	.	-4%	.	.
Fc1ccc(N2CCN(c3cnc4ccccc4n3)CC2)cc1	.	3.5µM*	.	11µM*	2.8µM*	?
O=C(NCCc1ccccc1)c1ccc2c(c1)nc1n2CCOC1	.	.	.	5.4µM*	.	.
CC1=NN(C(N)=S)C(=O)C1N=Nc1c(Cl)cc([N+](=O)[O-])cc1Cl (stereo not given)	.	?	.	13µM*	?	9%
CCC(=O)Oc1ccc(-c2nc3ccccc3c(=O)o2)cc1	-5%	.	.	1.7µM*	.	.
O=C(c1cc2c(s1)CCCC2)N1CCN(Cc2ccc3c(c2)OCO3)CC1	-16%	1%	17%	1%	-3%	-16%
Cc1ccccc1OCc1nc(-c2ccccc2)no1	32µM*	4µM*	-1%	4.8µM*	4µM*	?
CCOC(=O)c1sc(NS(=O)(=O)c2ccccc2)nc1C	-14%	-4%	-3%	3%	-1%	1%
Cc1ccc(NC(=O)CNCc2ccccc2)c(Br)c1	3%	23%	-2%	?	15%	?
CN(C)c1ccc(C=C2C(=O)OC(C)(C)OC2=O)cc1	-28%	-1%	-6%	19µM*	-6%	-7%
COc1cccc(C2=NN(S(C)(=O)=O)C(c3cccs3)C2)c1 (stereo not given)	.	2.8µM*	.	?	23%	15%
CCOCCCNC(=O)c1ccc2c(=O)n(CCc3ccc(OC)c(OC)c3)c(=O)[nH]c2c1	.	.	.	-3%	.	.
Cn1ccc(C(=O)Nc2ccc3c(c2)OCCO3)n1	.	0.71µM*	.	?	0.89µM*	5.8µM*
O=C(O)c1ccccc1-c1ccc(/C=C2\SC(=O)N(c3ccccc3)C2=O)o1	.	2µM*	.	13µM*	2.5µM*	?
NC(=O)c1ccccc1NC(=O)c1ccc2c(c1)OCO2	.	1.8µM*	.	7.6µM*	1µM*	?
Cc1cccc(-c2nsc(SCC(=O)NCc3ccco3)n2)c1	-4%	-2%	-6%	?	13%	0%
O=C(Nc1nc(-c2cccnc2)cs1)c1ccc([N+](=O)[O-])cc1	.	-1%	.	-16%	1%	-3%
CCc1ccc(C(=O)c2cncc(Br)c2)cc1	?	.	13%	17µM*	.	.
CCCn1c(=O)c2sccc2n2c(CCCC(=O)Nc3ccc(Oc4ccccc4)cc3)nnc12	.	.	.	-17%	.	.
Cc1nnc(SCC(=O)c2cc(C)n(C3CC3)c2C)s1	25µM*	2µM*	-3%	12µM*	2.2µM*	?
C=C1C[C@@]23CC[C@H]4[C@@](C)(CCC[C@@]4(C)C(=O)O)[C@@H]2CC[C@]1(O)C3	.	-5%[46.1 µM]	.	.	-2%[46.1 µM]	.
O=C(/C=C/NCC(=O)c1ccccc1)c1ccc(Br)cc1	11%	13%	1%	-17%	9%	4%
SMILES	SMN2 splice enh	Rab9 prom act	KinaseGlo FLuc	FLuc modulator	NPC1 promoter act	ELG1 genotoxic
O=C(CCN1CCc2ccccc2C1)c1ccc2c(c1)OCCO2	-5%	2%	-5%	?	12%	-1%
Nc1nc(N)c(CCCCc2ccccc2)c(N)n1	-12%[9.22 µM]	.	-6%[7.66 µM]	.	.	.
CC1CCN(C(=O)Cn2nnc(-c3ccc(C(C)C)cc3)n2)CC1	.	2%	.	17µM*	8%	-2%
N#C/C(C(=O)c1ccccc1)=C1/CCCN1	.	7%	.	-1%	0%	5%
COc1ccc(-n2nc(C(=O)NCC(=O)NCCCN3CC(C)CC(C)C3)c3ccccc3c2=O)cc1 (stereo not given)	.	-4%	.	2%	2%	4%
COC(=O)N/N=C/c1cccc(OCCSc2ccc(Cl)cc2)c1	11µM*	27%	1%	-27%	?	1%
Cc1ccc(C(=O)Nc2nc(C)c(C)s2)o1	14µM*	3.2µM*	?	6.7µM*	?	?
Nn1c(Nc2ccccc2)nc2sc3c(c2c1=O)CCCC3	?	0%	-3%	15µM*	2%	10%
C/C(=N\Nc1ccc(Cl)c(C(=O)O)c1)c1ccccn1	.	9%	.	-18%	16%	10%
Cc1c(CCC(=O)NCCCC(=O)O)c(=O)oc2cc3oc4c(c3cc12)CCCC4	.	2%	.	19µM*	0%	6%
CCN(c1ccccc1)S(=O)(=O)c1ccc(NC(=O)c2nc(SC)ncc2Cl)cc1	-24%	.	.	-2%	.	.
O=C(OCC1COc2ccccc2O1)c1c(F)cccc1F (stereo not given)	.	10%	.	15µM*	-1%	?
Oc1c(Br)cc(C=Nc2ccc3nc(-c4ccccc4)[nH]c3c2)c(O)c1Br	.	2.8µM*	.	11µM*	?	1%
